Over roughly 33,000 sequences, “E-score (-0.5 to 0.5)” has its median near -8e-05; the highest 2% begin near 0.23. The entries come from a sample that favours the highest values as a whole.
target: T1, Nrg2 (UniProt P38082); assay: PBM E-score (8-mer binding enrichment) (E-score (-0.5 to 0.5)); higher = stronger / more preferred TF binding; settings: protein concentration: 100 nM; construct: GST-full length
T1 sequence: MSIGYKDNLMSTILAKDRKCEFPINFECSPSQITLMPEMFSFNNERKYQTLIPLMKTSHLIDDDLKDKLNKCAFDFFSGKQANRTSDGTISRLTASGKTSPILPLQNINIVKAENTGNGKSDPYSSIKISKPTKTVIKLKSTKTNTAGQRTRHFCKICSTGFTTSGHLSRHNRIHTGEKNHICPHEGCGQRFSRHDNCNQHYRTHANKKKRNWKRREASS
In short: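 Each ungapped eight-base word and its reverse complement, pooled, received an E-score from the Universal PBM Analysis Suite. Underlying scans, normalised with masliner, recorded fluorescent anti-GST bound to GST-tagged yeast transcription factors. These were applied at about 100-200 nM to universal all-10-mer Agilent arrays double-stranded by primer extension.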

Sequence	PBM E-score
CGGGTCCA	0.0193
GGCCGCCA	0.0869
GTATATTA	0.107
ATCTTGCG	-0.0421
CAGGCCTG	0.115
GGACGTCA	0.00109
ATACTGAG	0.255
GACCAGTA	-0.174
GTAACTAC	0.0907
ATTCGACC	-0.0786
AAGGGACC	0.424
GGGCCCCC	-0.279
CTTACCCA	0.0294
TATTGCAA	0.253
ACCATCAC	-0.0188
AATCTCGC	0.235
CGTTGCAA	0.0314
GTAAACAC	-0.0176
CGAAAAGA	0.199
TACTAATA	0.0648
AAGAAAAG	-0.0237
AGTTGATC	0.137
AGCCGGAG	0.023
GACAGACC	0.0299
CCCCACCC	0.162

Sequence	PBM E-score
CACGCGAG	0.225
AAGGGGAT	0.205
AAAGGGTG	0.00635
AACCCTGT	0.244
ACAGCTTC	-0.102
CAATTGCA	-0.0952
CAATTTAC	0.12
ACTTCGAC	-0.0444
CGCACAAA	0.257
CTGCGCTC	-0.146
ACCAAGTC	0.111
AATCGAAA	0.0902
ACGTTTCC	-0.16
ATAAGAAT	0.135
CATTTATC	0.0481
ATTATGAC	-0.0447
CCCCTCCC	-0.102
AATCGAAG	0.264
GCTCCCAA	-0.0754
ACCCTTAT	0.28
AACCCATA	0.24
CAGATATC	0.133
CATTAAGA	-0.214
CACCCTGC	0.191
CCCTCGAG	0.143

Sequence	PBM E-score
GGCGAACA	-0.00418
CCGGGCGA	-0.0266
CATTGCAG	0.0963
CGGGCCAG	-0.0425
TCATTGAA	-0.122
CCAGGGCC	0.106
CCCTGAAG	0.208
CAAAACCC	0.222
CATATAAG	0.0579
AGCGTCGC	-0.0577
GTTGATAA	0.232
AATATCGC	0.104
ATACATAC	0.0623
TGATAGAA	-0.0926
ACACTATG	0.0263
GGAATTAA	0.153
CAAGTGTA	-0.0141
TACCCCAA	0.247
AACTAAAA	0.0978
AAAATCAT	-0.0452
CAATGGAA	0.131
TCTCTCAA	0.14
CAAAAAAC	0.079
CGCCATGA	-0.0296
AGGCTTTG	-0.058

Sequence	PBM E-score
AGGGAATG	0.032
GCGCGGTA	0.271
GAGCAAGA	-0.00443
TAGATACA	0.0563
AATGAGGG	-0.00097
CCAACGGA	-0.031
AACCGCGT	0.0966
AGTCTCGG	-0.0965
CCCGAACG	-0.0859
ATATTTCC	0.206
AGACAATA	0.204
CATGGCCA	-0.042
GATTTCGC	0.281
AATCGCGA	0.185
GAATAACA	0.265
AATACAAC	0.185
GCTTCGTA	-0.102
GCGCAGAA	0.248
AGCAAAGA	-0.0188
AAGCTACT	0.0546
CGCCTAGC	-0.315
CGAGTTAC	0.215
ATGCAAGC	0.0922
ATAATCCA	0.128
AAATTTCC	0.113

Sequence	PBM E-score
CCCACCCA	0.0597
ACTATATC	0.182
AACCTGAT	0.0634
AGACTGAC	-0.1
CACATAAG	0.0356
AATTTCGC	0.244
AACAAATT	0.251
GATACTGA	0.0997
CCATTTAA	-0.00324
GATCCAGA	0.187
GACGGATC	-0.153
AAATATTC	0.127
ATACAAAT	0.173
GTCTTTTA	-0.195
ACAAAACC	0.246
AAAGCCCG	-0.147
TATTTCCA	0.0167
AGCAAACA	0.0834
TATATTAA	0.234
CACAAGAA	0.245
CGAGGGTA	0.0487
AAAAACTT	-0.148
ACCAACAG	-0.00807
GCAGTGCA	-0.0476
ACCCTGAA	0.319

Sequence	PBM E-score
CCCCTGCG	-0.0622
CAGACGAA	0.252
AACGCGCG	0.319
AGTGAAAG	-0.0491
AGGACTAA	-0.0768
CCTCCAAA	-0.0762
AGCGATCC	-0.129
CACTACTG	0.077
ACACGTCC	-0.254
CTGGCGCC	0.281
AAGCGCTC	0.0396
ATATATAC	0.329
TATATCGA	0.278
GTATAGCA	0.078
CCATAGGG	0.00266
CGATATTA	0.23
TCTGCAAA	-0.0511
GAATGAGA	0.114
ACGAACCC	-0.00702
GAAATGAC	0.249
CTAAACCC	-0.0134
CGCGAAGA	0.12
GCATATCA	0.256
CAGGGTAG	0.303
AGCCAGCG	-0.0673

Sequence	PBM E-score
CACTAAAA	0.256
AACCGCGA	0.256
CATCAGGC	-0.00739
ATTAAAAG	0.103
AATCCTCC	-0.123
CTTTCCAA	-0.0143
ATATAAAG	0.0638
ATATGACA	0.244
CTTAGGAA	-0.0218
CATTTCCA	0.237
AGCTAGCT	0.244
TCAGGGAA	0.0408
GCTAAGAA	-0.103
GCGGTCCA	-0.159
CCCAGTGC	0.037
TATCCGGA	0.112
AACACTAG	0.152
GATTAGAA	0.0967
AACCAGGG	0.176
CAATTATA	0.0143
GAAGAACA	0.155
CATAGTCG	-0.0054
